This note sets out measurements from PubChem BioAssay (EPA / NIEHS).

Read-out in assay [1]: Human Leukocyte Antigen - DR isotype (HLADR), HLA-DRA (gene 3122)
In words: BSK_BE3C_HLADR: BioMAP Diversity Plus: BE3C Assay for Human Leukocyte Antigen - DR isotype (HLADR) Biomarker Activity (AID 2283032). Particulars: primary human bronchial epithelial cells; actives raise or lower the signal. A digest of the protocol:
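ELISA read-out of HLA-DR on human lung bronchial epithelial primary cells, measured 24 h post-dosing. Both increases and decreases were scored relative to DMSO vehicle.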

Read-out in assay [2]: Vascular cell adhesion molecule 1 (VCAM1), VCAM1 (gene 7412)
Nature of the assay: BSK_4H_VCAM1: BioMAP Diversity Plus: 4H Assay for Vascular cell adhesion molecule 1 (VCAM1) Biomarker Activity (AID 2283033).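 For outcome: cell-surface VCAM-1 protein measured by ELISA.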 To be noted: primary human endothelial cells (HUVEC); actives raise or lower the signal. In outline: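 ELISA read-out of VCAM-1 on human umbilical vein endothelium 24 hours after chemical dosing; gain or loss of signal was fitted relative to DMSO, with sulforhodamine B staining of parallel cultures flagging overt cytotoxicity.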

Read-out in assay [3]: Interferon-gamma inducible Protein 10 (IP10), CXCL10 (gene 3627)
In words: BSK_BE3C_IP10: BioMAP Diversity Plus: BE3C Assay for Interferon-gamma inducible Protein 10 (IP10) Biomarker Activity (AID 2283034). Particulars: primary human bronchial epithelial cells; actives raise or lower the signal. In outline:
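Chemical is dosed onto human lung bronchial epithelial primary cells, cultures are incubated 24 h, and IP-10 is then quantified by ELISA. Gain or loss of signal is fitted in both directions relative to DMSO.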

Read-out in assay [4]: Monokine induced gamma interferon (MIG), CXCL9 (gene 4283)
Nature of the assay: BSK_BE3C_MIG: BioMAP Diversity Plus: BE3C Assay for Monokine induced gamma interferon (MIG) Biomarker Activity (AID 2283035). To be noted: primary human bronchial epithelial cells; actives raise or lower the signal. A digest of the protocol: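 Primary human bronchial epithelial cells treated for 24 h; MIG levels measured by ELISA, fitted bidirectionally versus DMSO. Parallel SRB total-protein staining assessed cytotoxicity.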

Read-out in assay [5]: Transforming growth factor beta 1 (TGFb1), TGFB1 (gene 7040)
In words: BSK_BE3C_TGFb1: BioMAP Diversity Plus: BE3C Assay for Transforming growth factor beta 1 (TGFb1) Biomarker Activity (AID 2283036;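 for outcome: TGF-b1 protein level measured by ELISA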). Particulars: primary human bronchial epithelial cells; actives raise or lower the signal. A digest of the protocol: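 Primary human lung bronchial epithelial cells; compound exposure 24 h; TGF-b1 by ELISA; bidirectional fit, DMSO baseline. Parallel SRB total-protein staining for cytotoxicity.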

Read-out in assay [6]: Plasminogen activator inhibitor-1 (PAI1), SERPINE1 (gene 5054)
Nature of the assay: BSK_BE3C_PAI1: BioMAP Diversity Plus: BE3C Assay for Plasminogen activator inhibitor-1 (PAI1) Biomarker Activity (AID 2283037). To be noted: primary human bronchial epithelial cells; actives raise or lower the signal. In outline:
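Primary human lung bronchial epithelial cells; chemical dosing; 24 h; PAI-1 measured by ELISA; bidirectional fit referenced to DMSO as negative control.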

Read-out in assay [7]: urokinase plasminogen activator (uPA), PLAU (gene 5328)
In words: BSK_BE3C_uPA: BioMAP Diversity Plus: BE3C Assay for urokinase plasminogen activator (uPA) Biomarker Activity (AID 2283038).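 For outcome: uPA protein level quantified by ELISA in cell cultures; uPA read one day after compound addition.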 To be noted: primary human bronchial epithelial cells; actives raise or lower the signal. A digest of the protocol: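 ELISA for uPA on human primary bronchial epithelial cultures 24 h post-treatment, gain or loss against DMSO. Parallel SRB staining (0.1% after 10% TCA fixation, 560 nm) assessed overt cytotoxicity.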

Read-out in assay [8]: Urokinase-type plasminogen activator receptor (uPAR), PLAUR (gene 5329)
In words: BSK_BE3C_uPAR: BioMAP Diversity Plus: BE3C Assay for Urokinase-type plasminogen activator receptor (uPAR) Biomarker Activity (AID 2283039).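 For outcome: cells exposed to compound for one day before measurement.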 Particulars: primary human bronchial epithelial cells; actives raise or lower the signal. In outline: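 Human bronchial epithelial primary cells; chemical exposure 24 h; uPAR by ELISA; bidirectional fit vs DMSO control.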

Read-out in assay [9]: Interleukin-6 (IL6), IL6 (gene 3569)
Nature of the assay: BSK_CASM3C_IL6: BioMAP Diversity Plus: CASM3C Assay for Interleukin-6 (IL6) Biomarker Activity for (AID 2283040). To be noted: primary human coronary artery smooth muscle cells; actives raise or lower the signal.

Read-out in assay [10]: Tissue plasminogen activator (tPA), PLAT (gene 5327)
In words: BSK_BE3C_tPA: BioMAP Diversity Plus: BE3C Assay for Tissue plasminogen activator (tPA) Biomarker Activity (AID 2283041).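 For outcome: tPA level quantified by ELISA one day after compound addition.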 Particulars: primary human bronchial epithelial cells; actives raise or lower the signal. A digest of the protocol:
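Primary human lung bronchial epithelial cultures receive test chemical; after 24 h, tPA is quantified by ELISA, and gain or loss of signal is fitted bidirectionally relative to DMSO baseline.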

Read-out in assay [11]: Interleukin-8 (IL8), CXCL8 (gene 3576)
In words: BSK_CASM3C_IL8: BioMAP Diversity Plus: CASM3C Assay for Interleukin-8 (IL8) Biomarker Activity (AID 2283042).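 Note: IL-8 protein level quantified by ELISA.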 Particulars: primary human coronary artery smooth muscle cells; actives raise or lower the signal.

Read-out in assay [12]: Human Leukocyte Antigen - DR isotype (HLADR), HLA-DRA (gene 3122)
In words: BSK_CASM3C_HLADR: BioMAP Diversity Plus: CASM3C Assay for Human Leukocyte Antigen - DR isotype (HLADR) Biomarker Activity (AID 2283043).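 Note: cell-surface HLA-DR protein level quantified by ELISA.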 Particulars: primary human coronary artery smooth muscle cells; actives raise or lower the signal.

Read-out in assay [13]: Macrophage colony-stimulating factor (MCSF), CSF1 (gene 1435)
In words: BSK_CASM3C_MCSF: BioMAP Diversity Plus: CASM3C Assay for Macrophage colony-stimulating factor (MCSF) Biomarker Activity (AID 2283044).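 Note: M-CSF protein amount quantified by ELISA after 24 h exposure.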 Particulars: primary human coronary artery smooth muscle cells; actives raise or lower the signal.

Read-out in assay [14]: Low-density lipoprotein receptor (LDLR), LDLR (gene 3949)
Nature of the assay: BSK_CASM3C_LDLR: BioMAP Diversity Plus: CASM3C Assay for Low-density lipoprotein receptor (LDLR) Biomarker Activity (AID 2283045).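 Note: LDLR protein level on the cell surface quantified by ELISA.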 To be noted: primary human coronary artery smooth muscle cells; actives raise or lower the signal.

Read-out in assay [15]: Monocyte Chemoattractant Protein-1 (MCP1), CCL2 (gene 6347)
In words: BSK_CASM3C_MCP1: BioMAP Diversity Plus: CASM3C Assay for Monocyte Chemoattractant Protein-1 (MCP1) Biomarker Activity (AID 2283046).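 Note: MCP-1 level quantified by ELISA 24 h after dosing.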 To be noted: primary human coronary artery smooth muscle cells; actives raise or lower the signal.

Assay [16] in a line: BSK_CASM3C_Proliferation: Cell Proliferation Assessment in the BioMAP Diversity Plus: CASM3C Assay (AID 2283047).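 Note: sulforhodamine B total protein stain as relative cell number at 560 nm; sub-confluent cells exposed 48 h before staining; fitted both ways against DMSO so gain or loss of cell number.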 Particulars: primary human coronary artery smooth muscle cells.
Read-out in assay [17]: Monokine induced gamma interferon (MIG), CXCL9 (gene 4283)
Nature of the assay: BSK_CASM3C_MIG: BioMAP Diversity Plus: CASM3C Assay for Monokine induced gamma interferon (MIG) Biomarker Activity (AID 2283048). Particulars: primary human coronary artery smooth muscle cells; actives raise or lower the signal.

Read-out in assay [18]: serum amyloid A (SAA), SAA1 (gene 6288)
Nature of the assay: BSK_CASM3C_SAA: BioMAP Diversity Plus: CASM3C Assay for serum amyloid A (SAA) Biomarker Activity (AID 2283049).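 Note: SAA protein level quantified by ELISA.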 To be noted: primary human coronary artery smooth muscle cells; actives raise or lower the signal.

The nature of assay [19]: BSK_CASM3C_SRB: Viability Assessment in the BioMAP Diversity Plus: CASM3C Assay (AID 2283050).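 Note: total protein by SRB staining as cytotoxicity measure in parallel cultures.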 Particulars: primary human coronary artery smooth muscle cells.
Read-out in assay [20]: Thrombomodulin, THBD (gene 7056)
Nature of the assay: BSK_CASM3C_Thrombomodulin: BioMAP Diversity Plus: CASM3C Assay for Thrombomodulin Biomarker Activity (AID 2283051).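 Note: thrombomodulin protein level measured by ELISA 24 h after dosing.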 To be noted: primary human coronary artery smooth muscle cells; actives raise or lower the signal.

Active and inactive are the calls of the source. Rule for the calls: active = hit-call score of the fitted dose curve at least 0.9, where 1 is the maximum; inactive = score below 0.9.

A word on the AC50: it is the concentration giving half of the maximal activity seen.

Consider `C[C@H]1[C@H](c2ccc(Cl)cc2)SC(=O)N1C(=O)NC1CCCCC1`, for which the AC50 in assay [1] is 12.6 µM (active); in assay [2], 7.61 µM (active); in assay [6], 10.6 µM (active); in assay [9] it was 7.98 µM (active); in assay [16] it was 20 µM (active); in assay [20] it was 14.9 µM (active). Besides, the outcome in assay [3], in assay [4], in assay [5], in [7], in [8] and in assay [10] was inactive. Moreover, the result in assay [11], in assay [12], in assay [13], in assay [14], in [15] and in assay [17] was inactive. For the same compound, the outcome in [18] and in assay [19] was inactive.
As to `COC(=O)c1ccccc1S(=O)(=O)NC(=O)Nc1nc(C)nc(OC)n1`, the outcome in assay [1], in assay [2], in assay [3], in [4], in assay [5] and in assay [6] was inactive. Besides, the result in assay [7], in assay [9], in [10], in assay [11], in assay [12] and in assay [13] was inactive. The outcome in assay [14], in [15], in assay [16], in [17], in assay [18] and in assay [19] was inactive. For the same compound, the outcome in [20] was inactive. Also, the AC50 in [8] was 0.173 µM (active).
As for `CC(C)OC(=O)Nc1cccc(Cl)c1`, the result in assay [1], in assay [2], in [3], in [4], in assay [5] and in [6] was inactive. The result in assay [7], in assay [8], in assay [9], in assay [10], in assay [11] and in assay [12] was inactive. The result in assay [13], in [14], in [15], in assay [16], in [17] and in assay [18] was inactive. The outcome in [19] and in [20] was inactive.
As for `CC1(C)C(C=C(Cl)Cl)C1C(=O)OC(C#N)c1ccc(F)c(Oc2ccccc2)c1` (stereo not given), the result in assay [1], in assay [2], in [3], in assay [4], in assay [5] and in assay [6] was inactive. Moreover, the result in [7], in assay [8], in assay [9], in assay [10], in [11] and in [12] was inactive. Besides, the result in assay [13], in [14], in assay [15], in assay [16], in [17] and in [18] was inactive. Also, the outcome in assay [19] was inactive. Also, in assay [20], the AC50 was 33.8 µM (active).
For `O=C1c2ccccc2C(=O)N1SC(Cl)(Cl)Cl`, the AC50 is 30.6 µM (active) in assay [1]; 35 µM (active) in assay [3]; 35.7 µM (active) in assay [4]; 31.6 µM (active) in assay [5]; 20 µM (active) in [6]; 28.7 µM (active) in [7]. Besides, the concentration at half-maximal activity (AC50) in assay [8] is 34.7 µM (active); in assay [9], 30.3 µM (active); in assay [11], 38.6 µM (active); in [12], 28.7 µM (active); in [13] it was 16 µM (active); in assay [15], 30 µM (active). Besides, the AC50 in assay [16] was 18.8 µM (active); in assay [17], 30.4 µM (active); in assay [19] it was 29 µM (active); in [20], 4.99 µM (active). Moreover, the outcome in assay [2], in assay [10], in assay [14] and in [18] was inactive.
With `O=S1OCC2C(CO1)C1(Cl)C(Cl)=C(Cl)C2(Cl)C1(Cl)Cl` (stereo not given), the concentration at half-maximal activity (AC50) is 26.6 µM (active) in assay [1]; 36.5 µM (active) in [2]; 17.8 µM (active) in assay [3]; 34.4 µM (active) in [4]; 39.1 µM (active) in [5]; 28.8 µM (active) in assay [6]. Also, the AC50 in [7] was 30.3 µM (active); in assay [8], 30.7 µM (active); in [10] it was 21.5 µM (active); in [11] it was 29.6 µM (active); in [12], 32.5 µM (active); in [13], 31.5 µM (active). Besides, the half-maximal activity concentration (AC50) in assay [15] was 31.7 µM (active); in assay [16], 32.7 µM (active); in assay [17], 32.1 µM (active); in assay [18] it was 32.7 µM (active); in [19], 32.4 µM (active); in assay [20], 14.3 µM (active). The result in assay [9] and in [14] was inactive.
